# In PubChem BioAssay (NCI):
# This is part of a sample that, as a whole, favours compounds with a hit. Of some 83,000 tested, about 20% had one in any assay.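 For each line, cells grew in 96-well plates with the test compound present at a single concentration for 48 hours.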 A number with no mark means an inactive call. Activity calls are given as the source filed them. How the source made its calls: active means growth percent below 10; inactive means the rest.
# Test system: SN12C renal
# Test: NCI-60 one-dose screen, 48 h (100 = growth as untreated, 0 = no growth, -100 = all killed)
# Conditions: 10 µM unless noted
row,Structure (SMILES),growth
1,COc1cc(CNS(=O)(=O)c2ccc(C)cc2)ccc1OCc1cn(-c2ccc(Br)cc2)nn1,105%
2,Cc1ccc(Cl)cc1Nc1nc(C(F)(F)F)ccc1C(=O)N/N=C/c1cccnc1,36.4%
3,COc1cc2c(c(OC)c1OC)-c1ccc(OC)c(=O)cc1[C@@H](NC(=O)CCl)CC2,19.3%
4,Fc1ccc(Nc2nc3nonc3nc2Nc2ccc(I)cc2)cc1,-5.7% (active)
5,CO[C@H]1/C=C(/C)CCC[C@H](C)[C@H](O)[C@@H](C)C(=O)C(C)(C)[C@@H](O)CC(=O)O[C@@H]1/C(C)=C/c1csc(C)n1,38.9%
6,COCCn1c(-c2csc(-c3cn(C)c4ccc(OC)cc34)n2)cc2cccnc21,80.2%
7,CCNc1nc(-c2ccc(Cl)c(OC)c2)c(-c2ccnc(NCCCNS(=O)(=O)c3ccc(Cl)cc3)n2)s1,66.5%
8,O=C1COCCN1c1ccc(Nc2nc(Cl)nc(OCc3cn(Cc4ccccc4)nn3)n2)cc1,94.2%
9,N#Cc1c(-c2ccc(Cl)cc2)nc(SCC(=O)NC2=NN=C(c3ccccc3)CS2)[nH]c1=O,97.4%
10,Cc1cc2c(O)c(-c3cccc(Cl)c3)c3sc(=O)oc3c2cc1C,36.7%
11,CC1=C(CCC(C)N(C)Cc2ccc(OCCCN3CCCC3)cc2)C(C)(C)CCC1 (stereo not given),56.9%
12,N#Cc1cccc(-c2c(-c3ccc4ccccc4c3)oc3ccccc3c2=O)c1,68.3%
13,Cc1nc2sc(C(=O)Nc3ccccc3)c(N)c2cc1C(=O)c1ccccc1,81.5%
14,O=C(O)CNC1=C(Cl)C(=O)c2ccccc2C1=O,92.7%
15,CCCCCC(=O)OCC(=O)O[C@@H]1C[C@]2(C(C)C)O[C@@]1(C)[C@@H]1CC[C@@H](C)[C@H]1[C@@H]2OC(=O)/C=C/c1ccccc1,19.7%
16,CN1C(=O)/C(=C/c2ccc(C(=O)Nc3ncc(Cc4ccc(Cl)cc4)s3)cc2)SC1=S,68.1%
17,C#CCOc1ccc2ncnc(Nc3cccc(NC(=O)C=C)c3)c2c1,65.3%
18,CN(CCOc1ccc(C#N)cc1)CCOc1ccc(C#N)cc1,81.6%
19,CCOC(=O)c1c(NC(=O)c2ccc(C(C)C)cc2)sc2c(CN(C)C)c(O)ccc12,82%
20,COC(=O)c1c2c(c[n+]([O-])c1C)C(=O)C(NCc1ccccc1)=CC2=O,-78.9% (active)

row,Structure (SMILES),growth
1,Nc1ncnc2c1N=C(c1ccc3c(c1)OCO3)CC(c1ccc([N+](=O)[O-])cc1)N2 (stereo not given),84%
2,N#C/C(=C/c1ccc([N+](=O)[O-])cc1)n1nnc2cc(F)c(F)cc21,61.1%
3,CCN1CCN(c2cc(C(=O)Nc3nc(-c4cc(OC)c(OC)c(OC)c4)cs3)cc(C(F)(F)F)c2)CC1,71.8%
4,CN1CCN(c2ccc(C(=O)Nc3cccc(C#Cc4cccc5[nH]nc(N)c45)c3)cc2C(F)(F)F)CC1,3.37% (active)
5,CN1CCN(c2ccc(NC(=O)c3cncnc3Nc3ccc(OCc4ccccn4)c(Cl)c3)cc2)CC1,59.2%
6,c1ccc(CNc2c3ccccc3nc3ccccc23)cc1,37.5%
7,C/C(=N\NC(=O)c1ccccc1O)c1cccc(/C(C)=N/NC(=O)c2ccccc2O)n1,55%
8,N#Cc1c(NC(=O)c2ccccc2)sc2c1CCC(=O)C2,11.6%
9,CCO/C=N/C1=C(C#N)C(c2ccc(OC)cc2)c2sc3c(F)cccc3c2O1 (stereo not given),39.6%
10,O=C(CI)NC1Oc2ccccc2-c2oc(=O)c(-c3ccccc3)cc21 (stereo not given),-71.2% (active)
11,Brc1ccc2[nH]cc(-c3nonc3-c3c[nH]c4ccccc34)c2c1,57.1%
12,Fc1ccc2[nH]cc(-c3nonc3-c3c[nH]c4ccc(Br)cc34)c2c1,47.3%
13,N#CC1C=CN(CC(N)=O)c2ccc3cccnc3c21 (stereo not given),96.3%
14,CCOC(=O)CSc1ncnc2c1c(-c1ccccc1)c(-c1ccccc1)n2-c1ccc(C)cc1,64.3%
15,O=C(Cn1c2c(c3ccccc31)CCCC2)Nc1ccc(-c2nc3ccccc3s2)cc1,103%
16,CC(C)=CCC[C@](C)(O)[C@H]1CC[C@]2(C)[C@@H]1CC[C@@H]1[C@@]3(C)Cc4nccnc4C(C)(C)[C@@H]3CC[C@]12C,72.3%
17,COc1cc2oc(-c3cccc(NC(=O)c4cccc(Br)c4)c3)cc(=O)c2c(OC)c1OC,54.2%
18,O=C(Nc1nc2ccc(F)cc2s1)c1cccnc1Nc1ccc(Cl)cc1,17.9%
19,Nc1c(C(=O)Nc2ccncc2)sc2nc3c(cc12)CCCCCC3,86.4%
20,CC1(C)c2[nH]c3ccccc3c2C[C@]2(C)[C@H]3CC=C4[C@@H]5C[C@@](C)(C(N)=O)CC[C@]5(C)CC[C@@]4(C)[C@]3(C)CC[C@@H]12,61.8%
